The campaign covered roughly 69,000 compounds. About 8,600 (12%) showed an effect of 50% or more. For the sample, strong results were picked, then their nearest neighbours and some compounds at random.

The subject of this assay is Plasmodium berghei. As to the kind of experiment: Screen against P. berghei liver stage (PbLuc), transformed with Luciferase, at 10uM. In kind it is functional, HepG2. The conditions noted are these: tested at 10 uM.
Regarding `CCc1noc(CN(CC)C(=O)CC2C(=O)NCCN2CC(C)(C)C)n1` (centres undefined), the INHIBITION amounted to 13.7%.
`CCn1ccnc1CN(C)c1cc(C2CCCNC2)nc(C)n1` (centres undefined): the INHIBITION is 4.41%.
For the molecule `CCN1CCN(C(=O)NCc2cccnc2-n2cccn2)CC1`, the INHIBITION stood at 33.8%.
In the case of `COc1ccc(C)cc1C(=O)N1CCCC(n2cncn2)C1` (centres undefined) it was -16%; in that of `CCOCC(=O)N1CCC(C(O)c2ccc(F)cc2)CC1` (centres undefined), -6.99%.
As to `O=C(CCOc1ccccc1F)N1CCOCC1`, the INHIBITION is recorded as 48.2%.
As for `O=C1[C@H]2CN(S(=O)(=O)C3CC3)C[C@H]2CN1Cc1cccnc1`, the INHIBITION came out at 15.4%.
With `O=C(NCC(F)(F)F)NC1CCCc2c1cnn2CCO` (centres undefined), the INHIBITION was 37.1%.
Turning to `Cc1c[nH]nc1C1CN(c2ncccn2)CCO1` (centres undefined), the INHIBITION is 14.575%.
For `CNc1cc2c(nn1)CCN(C(=O)c1ccc(-n3cccn3)nc1)C2`, the INHIBITION is reported as 35.7%.
Turning to `CC(NC(=O)C1CCN(S(N)(=O)=O)CC1)c1cccc(OC(F)F)c1` (centres undefined), the INHIBITION is recorded as 17%.
Consider `Cc1noc(C2CCCN(C(=O)c3cc(-c4ccccc4)on3)C2)n1` (centres undefined), for which the INHIBITION was found to be 47.7%.
For `Cc1ccc(CN2CCC3(CC2)CCN(Cc2ccco2)CC3)cc1`, the INHIBITION was determined as -13.7%.
For the molecule `CC(NCc1cc2cc(F)ccc2o1)c1nnc2n1CCCC2` (centres undefined), the INHIBITION is 35%.
Regarding `Cc1ccccc1SC1CCN(C(=O)C2CNC(=O)N2)CC1` (centres undefined), the INHIBITION is given as 12.8%.
In the case of `Cc1ccccc1C1(CNCc2cnc(N3CCOCC3)nc2)CC1` it was -5.22%; in that of `CC(C(N)=O)N1CCN(c2ncc(Br)cn2)CC1` (centres undefined), 21.8%.
Take `O=S1(=O)CCC(S(=O)(=O)c2cccc(S(=O)(=O)N3CCCCCC3)c2)C1` (centres undefined): the INHIBITION is reported as 50.2%.
Take `Cn1cc(CN2CCOC3(CCCN(c4cccc(F)c4)C3)C2)cn1` (centres undefined): the INHIBITION was found to be 73%.
On to `Cc1cccc2sc(NC(=O)CN3CCC(C)CC3)nc12`, for which the INHIBITION is 14.1%.
Turning to `CS(=O)(=O)c1ccc(CNC(=O)Nc2cn[nH]c2)cc1`, the INHIBITION is -21.7%.
Regarding `Cc1nnc(CN(C)CC2CCCN2c2cccnn2)o1` (centres undefined), the INHIBITION was 19.5%.
Next, `CCNC(=O)N1CCC(OC)c2ccccc2N(CC(=O)NC)C(=O)C1` (centres undefined): 35.1%.
In the case of `CCn1cc(CN2CCCN(C(=O)c3ccc(C#N)cc3)CC2)cn1`, the INHIBITION worked out at 25.6%.
Regarding `O=C(c1cccs1)N1CCc2ncc(Cn3cncn3)n2CC1`, the INHIBITION is 22.9%.
In the case of `CS(=O)(=O)NC[C@@H]1OC[C@H]2CN(Cc3ccccc3)CC[C@H]21`, the INHIBITION is given as -54.9%.
Consider `CN(C)CC1(O)CCN(C(=O)Cc2ccc3c(c2)CCC3)C1` (centres undefined), for which the INHIBITION came out at 19.5%.
With `CC(=O)N(C)c1nc(Cn2nnnc2C(C)(C)C)cs1`, the INHIBITION was 24.2%.
In the case of `CCc1ccccc1OCCNCCc1c[nH]cn1` it was 51.3%; in that of `CCCOc1cccc(-c2nc3c([nH]2)CCNC3)c1`, 13.7%; in that of `COCCNC(=O)[C@@H]1CN(c2ncccn2)C[C@H]2OCC[C@H]21`, 43.9%.
In the case of `COc1cccc(-c2n[nH]c3c2CN(C(=O)c2cccc(=O)[nH]2)CC3)c1`, the INHIBITION came out at 53.8%.
For the molecule `COc1ccc(CN2CCOC3(CCCN(c4nnc(C)o4)C3)C2)cc1` (centres undefined), the INHIBITION was 31.8%.
Take `CNC(=O)CCc1cc(C)nc(C2CCN(C3CCCCC3)CC2)c1`: the INHIBITION was determined as 15.58%.
Take `O=C(c1ccc2c(c1)COC2)N1CCCC(n2cncn2)C1` (centres undefined): the INHIBITION is 0.411%.
Consider `COCCCNC(=O)Cc1nc(-c2ccncc2)n[nH]1`, for which the INHIBITION worked out at 77.7%.
For `CCOc1cc(C(=O)N2CCCC2)cc2occc12`, the INHIBITION was 50.7%.
Consider `CCC(Nc1nc(CCN)nc2ccccc12)c1cccs1` (centres undefined), for which the INHIBITION is reported as 51.1%.
For the molecule `Cc1cc(C)n(CC(C)Nc2ncnc3c2CCNC3)n1` (centres undefined), the INHIBITION was 29.4%.
Next, `CNC(=O)COC1COC2(CCN(Cc3cccnc3OC)CC2)C1` (centres undefined): 40.5%.
Turning to `O=C(c1ccoc1)N1CCC2(CCCN(c3ncc(F)cn3)C2)C1` (centres undefined), the INHIBITION is 53%.
Consider `Cc1nc(CNCc2cccnc2Oc2ccc(C)c(F)c2F)c[nH]1`, for which the INHIBITION is reported as 75.3%.
In the case of `N[C@@H](Cc1c[nH]cn1)C(=O)N1CCC(Oc2ccc(Cl)cc2)CC1` it was 43.9%; in that of `CCc1nnsc1-c1nc(C(C)C)nn1-c1ccc2c(c1)OCO2`, 12.4%.
As to `CN(CCc1ccccn1)C(=O)Nc1cccnc1-n1cccn1`, the INHIBITION stood at -19.2%.
Turning to `O=C(NCc1ccccc1CN1CCOCC1)c1ccc(Br)cc1F`, the INHIBITION amounted to 62.3%.
As to `CS(=O)(=O)N1CCN(C(=O)CCn2cccn2)CC1`, the INHIBITION came to 17.32%.
`CN(C)C(=O)C1CN(c2ncccn2)CCN1C` (centres undefined): the INHIBITION stood at 25.8%.
Turning to `CN(C)C(=O)N1CCC2(CCCN(c3ncccn3)C2)C1` (centres undefined), the INHIBITION is 11.5%.
Regarding `Cc1noc(C)c1CN1C[C@@H]2COC[C@H](C(=O)N3CCOCC3)[C@@H]2C1`, the INHIBITION stood at 13.6%.
In the case of `N[C@H]1CN(S(=O)(=O)N2CCCC2)C[C@@H]1c1ccccc1` it was 44.2%; in that of `CCCSc1ncc(Cl)c(C(=O)NC(CCSC)C(=O)O)n1` (centres undefined), 26.3%.
With `CNC(=O)NC(=O)C(NCc1cccs1)c1ccccc1` (centres undefined), the INHIBITION came to 64.7%.
As to `Cc1ccsc1[C@@H]1CCN(C(=O)c2cc3ccccc3[nH]2)C[C@H]1O`, the INHIBITION was determined as 66.9%.

Source of the values: ChEMBL document CHEMBL4513216, “Probing the Open Global Health Chemical Diversity Library for Multistage-Active Starting Points for Next-Generation Antimalarials” (ACS Infect Dis, 2020).
